# Screening data (PubChem BioAssay)
# Most compounds without a hit are left out; they make up all but 11% or so of the library.
# NPR1 antag: human Npr1 receptor antagonism | P16066 | HEK293 hNpr1 GloSensor cGMP, ANP-stimulated luminescence | Potency, µM (series often up to 46.3 µM), without a hit: top-dose activity change, negative = inhibition, usual class: inhibitors | hit rate 1.6% among 76,000 | AID 1347048; calls by dose curve; also: % is scaled to controls: 0 for no effect and ±100 for the full control effect; nearly all actives have a fitted effect of over 60% in size
#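 Compound pre-incubated 30 min at room temperature on GloSensor-loaded HEK293 cells stably carrying hNpr1 and the pGS-40F cGMP biosensor. Stimulation uses hNppA at 0.1 nM final; luminescence is taken at baseline and 20 min post-agonist.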
# NIH3T3 tox: NIH 3T3 cell cytotoxicity; NIH 3T3 viability, CellTiter-Glo ATP luminescence, 48-72 h; Potency, µM (highest dose often 96.7 µM), inactives show at the highest dose activity change, negative = cytotoxicity, actives largely listed as inhibitors; hit rate 4.3% among 94,000; also: % is scaled to controls: 0 for no effect and ±100 for the full control effect; nearly all actives have a fitted effect of over 55% in size
#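 Cytotoxicity was measured by CellTiter-Glo ATP luminescence after 48 or 72 h compound exposure at 37 °C. Mouse NIH 3T3 fibroblasts were seeded at 400 cells/well and dosed by 23 nL pin transfer.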
# Luciferase inh: Photinus pyralis luciferase inhibition; P08659; purified P. pyralis luciferase, luminescence, biochemical; hit rate 2.5% among 76,000; Potency, µM (titrated, usually from 115 µM), hits mostly inhibitors; also: % is scaled to controls: 0 for no effect and ±100 for the full control effect; nearly all actives have a fitted effect of over 65% in size
# Target sequence (P08659 whole entry, looked up): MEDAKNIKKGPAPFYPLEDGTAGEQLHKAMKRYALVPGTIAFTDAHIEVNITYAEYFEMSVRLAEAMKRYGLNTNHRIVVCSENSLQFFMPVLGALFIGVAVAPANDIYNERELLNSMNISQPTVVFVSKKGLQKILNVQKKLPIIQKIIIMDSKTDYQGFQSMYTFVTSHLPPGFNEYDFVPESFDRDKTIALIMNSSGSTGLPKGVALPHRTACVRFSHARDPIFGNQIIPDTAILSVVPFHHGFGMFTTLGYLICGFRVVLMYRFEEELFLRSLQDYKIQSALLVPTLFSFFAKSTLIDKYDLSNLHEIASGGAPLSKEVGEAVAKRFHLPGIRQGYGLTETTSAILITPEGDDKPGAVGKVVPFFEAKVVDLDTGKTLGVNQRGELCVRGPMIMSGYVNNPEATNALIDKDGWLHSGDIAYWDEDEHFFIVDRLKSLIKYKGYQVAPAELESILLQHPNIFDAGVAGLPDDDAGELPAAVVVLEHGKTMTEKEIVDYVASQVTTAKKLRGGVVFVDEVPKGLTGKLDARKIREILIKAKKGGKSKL
#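 Biochemical qHTS: compound (6-point titration) added to 10uM D-luciferin plus 10uM ATP in Tris acetate pH 7.5 buffer with Mg, Tween-20 and BSA, then purified enzyme at 10nM; light output imaged.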
# HEK293 tox: HEK 293 cell cytotoxicity | hit rate 6.6% among 94,000 | HEK 293 viability, ATP luminescence (CellTiter-Glo), 48-72 h | Potency, µM (highest dose often 115 µM), for the others: at the top dose activity change, negative = cytotoxicity, hits mostly inhibitors | AID 1345083; also: % is scaled to controls: 0 for no effect and ±100 for the full control effect; nearly all actives have a fitted effect of over 60% in size
#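 HEK 293 seeded at 250 cells/well receive compound via pintool. After 48 or 72 hr at 37 degree Celsius, 5% CO2 and 95% humidity, CellTiter-Glo is dispensed and luminescence read following 10 min at room temperature.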
# Npr1 antag conf: hNpr1 antagonism, confirmation assay; shares compounds with NPR1 antag; hit rate 76% among 1,400; HEK293 hNpr1 cGMP GloSensor luminescence, ANP-stimulated; Potency, µM (highest dose often 57.6 µM), without a hit: top-dose activity change, negative = inhibition, most hits filed as inhibitors; calls by dose curve; also: nearly all actives have a fitted effect of over 70% in size
# NPR2 antag: selectivity test of Npr1 antagonists against human Npr2; shares compounds with NPR1 antag; HEK293 hNpr2 GloSensor cGMP luminescence, CNP-stimulated; Potency, µM (top dose mostly 57.6 µM), without a hit: at the highest dose activity change, negative = inhibition, actives largely listed as inhibitors; hit rate 67% among 1,400; calls by dose curve; also: nearly all actives have a fitted effect of over 70% in size
# FLuc counter: inhibits firefly luciferase, false Npr1 antagonist flag; purified FLuc enzyme, luminescence, Km substrate; hit rate 0.7% among 1,400; Potency, µM (highest dose often 57.6 µM), for inactives: at the top dose activity change, negative = inhibition, actives largely listed as inhibitors; AID 1347047; shares compounds with NPR1 antag; also: 0% is about no effect
# GloSensor ctrl: counter-screen for Npr1 antagonists: GloSensor control cell line; AID 1347051; Potency, µM (top dose mostly 57.6 µM), for inactives: at the top dose activity change, negative = inhibition, actives largely listed as inhibitors; hit rate 69% among 1,400; HEK293 GloSensor cGMP, SNP-stimulated, luminescence; shares compounds with NPR1 antag; calls by dose curve; also: % is scaled to controls: 0 for no effect and ±100 for the full control effect; nearly all actives have a fitted effect of over 70% in size
# Starred values were filed as active, the others as inactive; i = inactive; ? = inconclusive; · = no result shown; [ ] = another dose, or the depositor's remark. Unless noted, calls follow the shape of the dose curve; as a rule, active = well fitted curve in the direction sought with a large enough effect; inconclusive = small, poorly fitted or top-dose-only effect, or another doubt; inactive = no such curve, though single readings can be large; an effect the other way counts as inactive or inconclusive. Potency is read from the fitted curve at half-maximal effect.
SMILES,NPR1 antag,NIH3T3 tox,Luciferase inh,HEK293 tox,Npr1 antag conf,NPR2 antag,FLuc counter,GloSensor ctrl
Cc1noc(C)c1CCC(=O)NC1CCCc2c1[nH]c1c(Cl)cccc21 (stereo not drawn),-30%,35µM*,i,?,?,?,0%,?
CCNC(=O)O[C@@H]1CO[C@H]2[C@@H]1OC[C@@H]2Nc1nccc(-c2ccc(-c3ccccc3)cc2)n1,6.3µM*,?,i,10µM*,6.9µM*,14µM*,0%,9.7µM*
O=C(c1ccc(C(F)(F)F)cc1)N1CCC2(CNc3ccccc3[S+](=O)([O-])N2)C1 (stereo not drawn),?,?,i,?,22µM*,?,-2%,17µM*
COCCN(CC1CC1)C(=O)c1ccc2nc(-c3ccc(F)cc3)cn2c1,-10%,-17%,i,?,·,·,·,·
COc1ccc(-c2noc(Nc3cc(OC)cc(OC)c3)n2)cc1,-17%,?,?,?,·,·,·,·
O=C(CC1CCCCC1)N1CCC(Cc2nc(-c3ccccc3)no2)CC1,10µM*,?,i,?,14µM*,15µM*,0%,9.7µM*
O=C(C1CCCN1[S+](=O)([O-])c1ccccc1)N1CCC(N2CCCC2=O)CC1 (stereo not drawn),·,-17%,·,-3%,·,·,·,·
CN1C[C@@H](NC(=O)CC(C)(C)CC(=O)O)C[C@H]1c1nc(-c2ccc3ccccc3c2)no1,5%,-7%,?,i,·,·,·,·
CCN(CC)C(=O)N1CCC(Oc2ccc(-c3noc(COC)n3)cc2)C1 (stereo not drawn),7.9µM*,-21%,i,?,11µM*,14µM*,-6%,12µM*
Cc1nn2c(c1-c1ccccc1Oc1ccccc1)N(Cc1ccc(C(=O)O)s1)CCC2,?,32µM*,i,32µM*,?,?,1%,?
O=C(NCCCc1ccccc1)C1CN(Cc2ccccc2)C(=O)N1 (stereo not drawn),-6%[70.6 µM],-23%[138 µM],i,-21%[172 µM],·,·,·,·
O=C(CCCc1ccccc1)N1CCC2(CC1)CC(Cc1nc(-c3cccnc3)no1)CCO2 (stereo not drawn),16µM*,?,i,35µM*,22µM*,19µM*,2%,19µM*
O=C(c1ccccc1F)N1CCC(n2cc(-c3nc(-c4ccccc4)no3)nn2)C1 (stereo not drawn),14µM*,?,i,?,22µM*,22µM*,-13%,17µM*
COCC(=O)NC[C@H]1O[C@H](Cc2cc(-c3ccc(F)cc3)on2)CC[C@@H]1O,-2%[70.6 µM],-23%[174 µM],i,-6%[172 µM],·,·,·,·
CCC(C)NC(=O)N1CC(Oc2ccc(-c3nc(-c4ccccc4)no3)cc2)C1 (stereo not drawn),1.3µM*,?,i,-47%,1.9µM*,3.1µM*,-15%,2.2µM*
O=C1NCN(Cc2ccc(Cl)cc2)C12CCN(Cc1ccsc1)CC2,11%,?,i,?,·,·,·,·
O=C(C1CCCN1C(=O)c1ccc(C(F)(F)F)cc1)N1CCC(N2CCCC2=O)CC1 (stereo not drawn),·,-16%,·,-1%,·,·,·,·
O=C(CC1CCCCC1)N1CCC(n2cc(-c3nc(-c4ccccc4)no3)nn2)CC1,11µM*,?,i,28µM*,24µM*,22µM*,-2%,22µM*
O=C(N[C@H]1CO[C@H]2[C@@H]1OC[C@@H]2Nc1nccc(C2CCCC2)n1)c1ccccc1,28µM*,-46%[174 µM],i,63µM*,35µM*,35µM*,-7%[86.2 µM],40µM*
CCNC(=O)N1CCC(Cc2ccc(C(=O)NCCc3c[nH]c4ccccc34)cc2)CC1,14µM*,18µM*,i,25µM*,24µM*,24µM*,-12%,27µM*
CC1=NS(=O)(=O)N(C)C=C1C(=O)OCc1nc(-c2ccc(OC(F)(F)F)cc2)no1,10µM*,?,i,40µM*,15µM*,14µM*,2%,12µM*
COc1ccc(C(=O)N2CC(CNC(=O)N3CCCC3)C3(CCOCC3)C2)cc1 (stereo not drawn),·,-5%,·,i,·,·,·,·
Cc1ccc(S(=O)(=O)N2CCC(n3cnnc3-c3ccccc3)CC2)cc1C,-23%,?,i,?,?,?,-1%,-4%
CC1=C[C@@H](CNCc2ccccc2O)[C@H](C(C)C)C[C@H]1Cc1nc2c(C)cccc2[nH]1,?,?,i,?,·,·,·,·
COc1ccccc1-c1cc(C(=O)NCc2ccccc2F)c2cnn(C)c2n1,·,-19%,·,-12%,·,·,·,·
SMILES,NPR1 antag,NIH3T3 tox,Luciferase inh,HEK293 tox,Npr1 antag conf,NPR2 antag,FLuc counter,GloSensor ctrl
O=C(c1cccc2[nH]ccc12)N1CCCN(c2cc(-c3ccc(Cl)cc3)[nH]n2)CC1,10µM*,?,i,?,15µM*,19µM*,?,14µM*
CNC(=O)c1cc2cc(-c3c(C)noc3C)nc(-c3cccc(CO)c3)c2o1,0%[70.6 µM],?,i,?,·,·,·,·
COc1ccc(-c2cn3c(n2)N(C(=O)Cc2cccs2)CCC3)cc1,-2%,?,i,?,·,·,·,·
COc1ccc(-c2cn3cc(C(=O)NCc4cccs4)nc3s2)cc1,·,i,·,-3%,·,·,·,·
O=C1COc2ccc(-c3ccoc3)nc2CN1Cc1ccc(C(F)(F)F)cc1,35µM*,79µM*,i,?,35µM*,35µM*,-1%[86.2 µM],35µM*
CC(C)(C)OCC1CN(Cc2cccc(F)c2)[S+](=O)([O-])c2cccnc2O1 (stereo not drawn),·,-28%[46.1 µM],·,?,·,·,·,·
N#Cc1cccnc1N1CCC(CO)(Cc2ccccc2C(F)(F)F)CC1,?,?,i,?,22µM*,17µM*,-2%,-18%
COc1cc(Cl)ccc1C(=O)N1CCN(C(=O)c2nnn3c2COC(c2ccccc2)C3)CC1 (stereo not drawn),?,?,i,?,22µM*,?,3%,31µM*
Cc1cc(N2CCN(Cc3ccccc3)CC(O)C2)nc(N)n1 (stereo not drawn),1%,-17%,i,-20%,·,·,·,·
